# The panel holds about 83,000 compounds, 20% with a hit somewhere; the sample as a whole holds those more often.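 96-well plates, one dose, 48 hours. Percent growth reported; active if below 10.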 The source made the active and inactive calls.
# Test system: SN12C renal
# Assay: NCI-60 one-dose screen, 48 h (100 = growth as untreated, 0 = no growth, -100 = all killed)
# Details: 10 µM unless noted
row,Compound,growth
1,COc1ccc(-c2cc(-c3nnc(SC/C(=N\O)c4ccccc4)n3-c3ccccc3)c3ccccc3n2)cc1,105% (inactive)
2,Cc1cc2c(cc1C)N(C(=O)CCl)CCN2C(=O)CCl,-38.4% (active)
3,COc1cc(-c2nc3ccccc3s2)ccc1OCc1nc2n(n1)S(=O)(=O)c1ccccc1N2C,107% (inactive)
4,O=C(Cn1c2ccccc2c2ccncc21)N/N=C\c1ccc2ccccc2c1,19.9% (inactive)
5,COc1cc2ncnc(Oc3ccc(NC(=O)Nc4ccc(CN5CCOCC5)c(C(F)(F)F)c4)c4ccccc34)c2cc1OC,8.87% (active)
6,COc1cc(NC(C)CCCN2C(=O)c3ccccc3C2=O)c2nccc(C)c2c1OC (stereo not drawn),126% (inactive)
7,Cc1ccc2c(c1)Nc1ccc(C)cc1C2(C)C,103% (inactive)
8,Cc1ccc(-c2cc(-c3nnc(SCC(=O)c4ccccc4)o3)c3ccccc3n2)cc1,101% (inactive)
9,COc1ccccc1N1CCN(CC(O)COc2c(Br)c(Br)c(Br)c3c2OC(C)(C)C3)CC1 (stereo not drawn),65.8% (inactive)
10,Fc1ccc(/C=N/n2c(-c3cc(Cl)cc(Cl)c3Cl)nn(CNc3ccc(Cl)nn3)c2=S)cc1,102% (inactive)
11,Nc1nc(Nc2ccc(OCc3cccc(F)c3)cc2)c2c(n1)[nH]c1ccc(O)cc12,-69.3% (active)
12,N#CC(C#N)=C(C#N)c1c[nH]c2ccccc12,79% (inactive)
13,FC(F)(F)c1cn(CC2CNC2)c2ncnc(Cl)c12,102% (inactive)
14,Cc1cc(N2CCOCC2)nc(N(CCNc2ccnc3cc(Cl)ccc23)Cc2ccco2)n1,47.5% (inactive)
15,C[C@H]1C=C(C[C@@H](O)CCCCCCCCCC[C@@H](O)[C@H]2CCC(=O)O2)C(=O)O1,117% (inactive)
16,S=c1ssnc1-c1ccccn1,38% (inactive)
17,CC1(C)N=C(N)N=C(N)N1c1cccc(CCCCc2ccccc2)c1,9.06% (active)
18,O=[N+]([O-])c1cccc2cc(S(=O)(=O)O)ccc12,98% (inactive)
19,CCOc1cccc(Nc2nc(N)nc3[nH]c4ccc(O)cc4c23)c1,54.1% (inactive)

row,Compound,growth
1,NN=C(c1ccc(Cl)cc1)c1ccc(Cl)cc1,105% (inactive)
2,O=C(N/N=C1\SCC(=O)N1c1ccccc1)c1cc(-c2cc3ccccc3o2)nn1-c1ccccc1,122% (inactive)
3,COc1ccc(N)c(S)c1,94.4% (inactive)
4,Nn1c(SCC(=O)Nc2cc(Cl)c(Cl)cc2Cl)nnc1-c1cc(F)c(Cl)cc1Cl,151% (inactive)
5,COc1cc(-c2nc3sc(C)cn3c2/C=C2\C(=O)Nc3ccccc32)c(Br)c(OC)c1OC,90.9% (inactive)
6,CC(=S)Nc1ccccc1,92.9% (inactive)
7,O=C(Nc1ccc(Cl)c(Cl)c1)Nc1ccc(Cl)c([N+](=O)[O-])c1,6.3% (active)
8,CCOC(=O)C(C)(CSSCC(C)(NC(=O)c1ccc2ccccc2c1)C(=O)OCC)NC(=O)c1ccc2ccccc2c1 (stereo not drawn),104% (inactive)
9,O=C(NC(=S)Nc1ccc(Cl)cc1)c1ccccc1,98.4% (inactive)
10,CSc1nc(N)nc2c1ncn2C,97.6% (inactive)
11,O=C(O)c1cc2ccccc2cc1Nc1ccccc1,101% (inactive)
12,O=C1CN(CCN2CC(=O)NC(=O)C2)CC(=O)N1,104% (inactive)
13,c1nc(SC2=NCCN2)c2[nH]cnc2n1,78.7% (inactive)
14,O=C(C[n+]1cccc(Br)c1)c1ccc2c(c1)CCCC2,104% (inactive)
15,NS(=O)(=O)c1ccc(-n2nc(-c3ccc(Cl)cc3)ccc2=O)cc1,109% (inactive)
16,O=[N+]([O-])c1ccc(NS(=O)(=O)c2ccccc2)c2ccccc12,44.5% (inactive)
17,CCC1S/C(=N\N=C(/C)c2cccs2)N(c2ccccc2)C1=O (stereo not drawn),135% (inactive)
18,Cc1cc(NCCN(C(C)C)C(C)C)nc(/N=C(\N)Nc2ccc(Cl)c(C(F)(F)F)c2)n1,-45.6% (active)
19,C=CCn1c(SCC(=O)Nc2ccc(/C(C)=N\O)cc2)nnc1-c1cc(-c2ccc(OC)cc2)nc2ccccc12,44.4% (inactive)

# Source: PubChem BioAssay (NCI)
